From PubChem BioAssay (Tox21)
“And” between values parts separate entries of the source, which are not always exact repeats. Equal entries are not always repeated. A structure can be active in one record and inactive in another. The source made the active and inactive calls. Where a call stands in place of a potency, no number is given. Unless noted, calls follow the shape of the dose curve; as a rule, active = well fitted curve in the direction sought with a large enough effect in the repeat runs; inconclusive = weak or mixed curves; inactive = no such curve, though single readings can be large; an effect the other way counts as inactive or inconclusive.

Columns and labels:
[1] = qHTS assay to identify small molecule antagonists of the glucocorticoid receptor (GR) signaling pathway - cell viability counter screen (AID 720693); also: nearly all actives have a fitted effect of over 55% in size
[2] = qHTS assay for identifying genotoxic compounds that show differential cytotoxicity against isogenic chicken DT40 cell lines with known DNA damage response pathways - wild type cell line (AID 743012); also: nearly all actives have a fitted effect of over 60% in size; also: potency is read from the fitted curve at half-maximal effect
Method in brief: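 First, wild type DT40 cells were plated at 300 per well and equilibrated about 0.5 h at 37 C/5% CO2. Next, compounds in DMSO were added and exposure lasted 40 h. Finally, CellTiter-Glo was added for 30 min at room temperature and luminescence recorded.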

[3] = qHTS assay for identifying genotoxic compounds that show differential cytotoxicity against isogenic chicken DT40 cell lines with known DNA damage response pathways - Rev3 mutant cell line (AID 743014); also: nearly all actives have a fitted effect of over 55% in size; also: potency is read from the fitted curve at half-maximal effect
[4] = qHTS assay for identifying genotoxic compounds that show differential cytotoxicity against isogenic chicken DT40 cell lines with known DNA damage response pathways - Rad54/Ku70 mutant cell line (AID 743015); also: nearly all actives have a fitted effect of over 60% in size; also: potency is read from the fitted curve at half-maximal effect
[5] = qHTS assay to identify small molecule antagonists of the androgen receptor (AR) signaling pathway - cell viability counter screen (AID 743033; also: nearly all actives have a fitted effect of over 45% in size; also: potency is read from the fitted curve at half-maximal effect)
[6] = qHTS assay to identify small molecule antagonists of the androgen receptor (AR) signaling pathway using the MDA cell line - cell viability counter screen (AID 743041; also: nearly all actives have a fitted effect of over 45% in size)
Method in brief: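 R1881-driven MDA-kb2 AR-luc cells, 3,000/well, were dosed with library compounds for 16 h; cell health came from CellTiter-Fluor fluorescence in the reporter wells.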

[7] = qHTS assay to identify small molecule antagonists of the thyroid receptor (TR) signaling pathway - cell viability counter screen (AID 743064); also: nearly all actives have a fitted effect of over 50% in size; also: potency is read from the fitted curve at half-maximal effect
Method in brief: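 In-well cytotoxicity read by CellTiter-Fluor (30 min, 37 C) following 23.5 h exposure of GH3 cells bearing a TRE-luciferase sensor. Compounds were added alongside 1 nM (final) T3 to drive TR transactivation.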

[8] = qHTS assay to identify small molecule antagonists of the thyroid receptor (TR) signaling pathway (AID 743065); also: nearly all actives have a fitted effect of over 55% in size; also: potency is read from the fitted curve at half-maximal effect
Method in brief: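 Antagonism measured as loss of luciferase signal in GH3 cells stably carrying a TRE-luciferase reporter, co-treated with compound and T3 (1 nM final) for 23.5 h at 37 C. Viability was read in the same well by CellTiter-Fluor.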

[9] = system: thyroid hormone receptor (rat, GH3 cells); assay: qHTS assay to identify small molecule agonists of the thyroid receptor (TR) signaling pathway (AID 743066; calls by dose curve)
[10] = qHTS assay to identify small molecule antagonists of the estrogen receptor alpha (ER-alpha) signaling pathway - cell viability counter screen (AID 743074; calls by dose curve;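 also: HEK293 cells carrying ER-alpha-UAS-bla reporter stimulated with 17beta-estradiol; nearly all actives have a fitted effect of over 45% in size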; also: potency is read from the fitted curve at half-maximal effect)
[11] = target: Estrogen receptor (Homo sapiens) (UniProt P03372); assay: qHTS assay to identify small molecule agonists of the estrogen receptor alpha (ER-alpha) signaling pathway (AID 743075; calls by dose curve; also: potency is read from the fitted curve at half-maximal effect)
[12] = target: Estrogen receptor (Homo sapiens) (UniProt P03372); assay: qHTS assay to identify small molecule agonists of the estrogen receptor alpha (ER-alpha) signaling pathway using the BG1 cell line (AID 743079); also: nearly all actives have a fitted effect of over 20% in size; also: potency is read from the fitted curve at half-maximal effect
[13] = qHTS assay to identify small molecule antagonists of the estrogen receptor alpha (ER-alpha) signaling pathway using the BG1 cell line (AID 743080; calls by dose curve;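 also: BG1 cells stimulated with 17beta-estradiol alongside compound; nearly all actives have a fitted effect of over 25% in size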; also: potency is read from the fitted curve at half-maximal effect)
Method in brief: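 BG1Luc4E2, endogenous ER-alpha, 4xERE-luc; 5 d charcoal-stripped FBS, phenol red free; 24 h plating; cpd + 17beta-estradiol 21.5 h, 37 C/5% CO2; CellTiter-Fluor viability 30 min, then ONE-Glo luciferase 30 min RT.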

[14] = qHTS assay to identify small molecule antagonists of the estrogen receptor alpha (ER-alpha) signaling pathway using the BG1 cell line - cell viability counter screen (AID 743081);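 also: compound given together with 17beta-estradiol as the ER stimulus; series mostly up to about 70 µM; nearly all actives have a fitted effect of over 45% in size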
Aromatase (Homo sapiens) = Aromatase (Homo sapiens) (UniProt P11511); assay: qHTS assay to identify aromatase inhibitors (AID 743083); also: nearly all actives have a fitted effect of over 55% in size; also: potency is read from the fitted curve at half-maximal effect
[15] = target: Estrogen receptor (Homo sapiens) (UniProt P03372); assay: qHTS assay to identify small molecule antagonists of the estrogen receptor alpha (ER-alpha) signaling pathway (AID 743069; active = well fitted curve in the direction sought with a large enough effect in the signal ratio in the repeat runs, not every such curve was filed as active; inconclusive = weak or mixed curves, or effect the other way; inactive = no such curve, though single readings can be large or run the other way; the % refers to the signal ratio)
Method in brief: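 Compound effects are measured against 17beta-estradiol stimulation in HEK293 cells with a UAS-controlled beta-lactamase reporter for ER-alpha. Exposure lasts 18 hr at 37C; LiveBLAzer B/G FRET substrate follows for 2 hr at room temperature.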

Chain of Estrogen receptor (Homo sapiens) (P03372 whole entry, looked up): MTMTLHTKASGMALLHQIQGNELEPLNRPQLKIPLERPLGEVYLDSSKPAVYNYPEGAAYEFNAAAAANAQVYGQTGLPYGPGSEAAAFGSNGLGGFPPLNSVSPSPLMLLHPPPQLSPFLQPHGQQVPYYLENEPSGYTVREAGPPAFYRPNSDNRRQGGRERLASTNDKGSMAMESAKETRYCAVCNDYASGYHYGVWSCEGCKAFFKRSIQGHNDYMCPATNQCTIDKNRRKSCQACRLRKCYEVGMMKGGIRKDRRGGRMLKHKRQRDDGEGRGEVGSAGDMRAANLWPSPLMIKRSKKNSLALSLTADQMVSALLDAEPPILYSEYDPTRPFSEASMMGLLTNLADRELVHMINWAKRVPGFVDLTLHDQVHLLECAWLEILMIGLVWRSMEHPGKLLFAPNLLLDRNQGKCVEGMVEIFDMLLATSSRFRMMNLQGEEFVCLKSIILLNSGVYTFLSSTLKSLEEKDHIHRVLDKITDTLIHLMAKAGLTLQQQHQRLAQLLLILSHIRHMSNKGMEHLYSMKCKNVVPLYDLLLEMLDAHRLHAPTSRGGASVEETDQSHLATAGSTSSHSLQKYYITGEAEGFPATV
Chain of Aromatase (Homo sapiens) (P11511 whole entry, looked up): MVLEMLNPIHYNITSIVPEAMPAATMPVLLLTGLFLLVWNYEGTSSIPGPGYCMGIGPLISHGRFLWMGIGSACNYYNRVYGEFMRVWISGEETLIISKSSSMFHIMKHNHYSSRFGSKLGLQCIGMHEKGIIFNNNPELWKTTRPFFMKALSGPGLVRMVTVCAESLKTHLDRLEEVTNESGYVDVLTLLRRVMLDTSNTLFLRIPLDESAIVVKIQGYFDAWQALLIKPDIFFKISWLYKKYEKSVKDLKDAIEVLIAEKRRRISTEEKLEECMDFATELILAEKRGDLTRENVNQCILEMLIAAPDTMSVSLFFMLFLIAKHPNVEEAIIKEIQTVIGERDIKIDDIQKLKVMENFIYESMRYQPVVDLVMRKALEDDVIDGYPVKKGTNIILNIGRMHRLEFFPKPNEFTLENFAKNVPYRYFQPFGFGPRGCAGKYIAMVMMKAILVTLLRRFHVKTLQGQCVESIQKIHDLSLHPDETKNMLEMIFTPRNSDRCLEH

Row | SMILES | Potency [1] | Potency [2] | Potency [3] | Potency [4] | Potency [5] | Potency [6] | Potency [7] | Potency [8] | Potency [9] | Potency [10] | Potency [11] | Potency [12] | Potency [13] | Potency [14] | Potency (Aromatase (Homo sapiens)) | Potency [15]
1 | COC(=O)Nc1nc2ccc(S(=O)c3ccccc3)cc2[nH]1 (centres undefined) | inactive | 9.44 µM (active) and 6.85 µM (active) | 11.9 µM (active) and 6.11 µM (active) | 13.3 µM (active) and 8.63 µM (active) | inactive | inactive | inactive | 10.6 µM (active) and 15.3 µM (active) | inactive | inactive | inactive | inactive | 12.2 µM (active) | inactive | inactive | 
2 | C=C(C)C1CC=C(C)CC1 (centres undefined) | inactive | inactive | inactive | inactive | inactive | inactive | inactive |  |  | inactive | inactive | inactive | inactive | inactive | inactive | inactive
3 | CCCCCCCCCC(=O)OC | inactive | inactive | inactive | inactive | inactive | inactive | inactive | inactive | inactive | inactive |  |  |  | inactive | inactive | 
4 | CCOC(=O)C(C#N)=C(c1ccccc1)c1ccccc1 | inactive | 23.7 µM (active) and 17.2 µM (active) | 26.6 µM (active) and 15.4 µM (active) | 19.3 µM (active) | inactive | inactive | inactive | inactive | inactive | inactive |  |  |  | inactive | inactive | 
5 | O=CCCCC=O | inactive | 6.11 µM (active) | 2.17 µM (active) | inactive and 2.73 µM (active) | inactive | inactive | inactive | inactive | inactive | inactive | inactive | inactive |  | inactive | inactive | inactive
6 | S=C(NC1CCCCC1)NC1CCCCC1 | inactive | inactive | inactive and 61.1 µM (active) | inactive and 61.1 µM (active) | 19.1 µM (active) | inactive | inactive | inactive | inactive | 48.1 µM (active) | inactive |  | 75.5 µM (active) and 54.5 µM (active) | inactive |  | inactive
7 | CC(C)(C)NC(=O)[C@H]1CC[C@H]2[C@@H]3CC[C@H]4NC(=O)C=C[C@]4(C)[C@H]3CC[C@]12C | inactive | inactive | inactive and 60.4 µM (active) and 27.3 µM (active) | inactive and 68.6 µM (active) | inactive | inactive | inactive |  |  | inactive | inactive | inactive | inactive | inactive | inactive | inactive
8 | O=P(O)(O)O | inactive | inactive | inactive | inactive | inactive | inactive | inactive | inactive | inactive | inactive |  |  |  | inactive | inactive | 
9 | c1cc(-c2ccncc2)ccn1 | inactive | inactive | inactive | inactive | inactive | inactive | inactive | inactive | inactive | inactive | inactive | inactive |  | inactive | inactive | inactive
10 | CCC(C)c1ccccc1O (centres undefined) | inactive | inactive | inactive | inactive | inactive | inactive | inactive | inactive | inactive |  |  |  |  | inactive | inactive | 
11 | CC(C)CC(C)(O)C#CC(C)(O)CC(C)C (centres undefined) | inactive | inactive | 54.5 µM (active) | 54.5 µM (active) | inactive | inactive | inactive | inactive | inactive | inactive |  |  |  | inactive |  | 
12 | C[Si](C)(C)O[Si](C)(C)C | inactive | inactive | inactive | inactive | inactive | inactive | inactive | inactive | inactive | inactive |  |  |  | inactive | inactive | 
13 | C#C[C@]1(O)CC[C@H]2[C@@H]3CCc4cc(OC)ccc4[C@H]3CC[C@@]21C | inactive | 5.31 µM (active) and 3.86 µM (active) | 5.96 µM (active) and 4.86 µM (active) | 6.68 µM (active) and 6.86 µM (active) | inactive | inactive | inactive |  | inactive | inactive | 19 nM [inconclusive] (active) and 30.9 nM [inconclusive] (active) | 1.5 nM (active) and 0.8 nM (active) | inactive | inactive |  | 
14 | CCCCCCCCCCCO | inactive | inactive and 48.6 µM (active) | inactive and 54.5 µM (active) | inactive and 61.1 µM (active) | inactive | inactive | inactive and 30.6 µM (active) |  | inactive | inactive | inactive | inactive | inactive | inactive | inactive and 27.3 µM (active) | inactive
15 | O=CCc1ccccc1 | inactive | inactive | inactive | inactive and 54.5 µM (active) | inactive | inactive | inactive | inactive | inactive | inactive |  |  |  | inactive | inactive | 
16 | O=C1c2cccc(O)c2C(=O)c2c(O)cccc21 | inactive | inactive | inactive | inactive | inactive | inactive | inactive | inactive | inactive | inactive |  |  |  |  | inactive | 
17 | Cc1cccc(N(C)C(=S)Oc2ccc3ccccc3c2)c1 | inactive | inactive and 30.6 µM (active) | inactive and 43.3 µM (active) | inactive and 30.6 µM (active) | inactive | inactive | inactive | inactive | inactive | inactive | inactive |  |  | inactive | inactive | inactive
18 | COC(=O)c1ccccc1 | inactive | inactive | inactive | inactive | inactive | inactive | inactive | inactive | inactive | inactive |  |  |  | inactive | inactive | 
